From PubChem
Methyltransferases: Primary Screen for Target Class Profiling of Small Molecule Inhibitors of Methyltransferases; actives 3.9% (n = 25,000); purified enzyme, MTase-Glo SAH luminescence; active compounds read low; calls only at 40 µM; call rule not given here
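Each enzyme was reacted with SAM and its substrate, with compounds tested once at 40 uM; SAH formed was read by MTase-Glo luminescence.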
An asterisk follows results filed as active; ! = not confirmed by another sample. The full list was thinned out, with hits kept by preference. % is set by controls: 0 for no effect and ±100 for the full control effect.

Cc1cc2c(cc1S(=O)(=O)Nc1ccccc1)n(C)c(=O)n2C was read as Methyltransferases inactive.
CC1(C(=O)NCc2ccccc2)Cc2ccccc2C(=O)N1Cc1cccc(Cl)c1 (stereo not drawn) was read as Methyltransferases inactive.
`CC(C)CCNC(=O)C1(C)Cn2nc(C(=O)NCCN3CCCC3)cc2C(=O)N1C` (stereo not drawn) gave Methyltransferases inactive.
COc1ccc2c(Oc3ccc(NC(=O)c4c(C)n(CC(C)(C)O)n(-c5ccccc5)c4=O)cc3F)ccnc2c1 was read as Methyltransferases active.
For C=Cc1cc2oc(-c3ccc(O)c(F)c3)nc2cc1O the results were Methyltransferases active.
CCCn1c(=O)c2ccc(C(=O)NCC(C)C)cc2n2c(=O)n(CC(=O)c3ccc(OC)cc3)nc12 was read as Methyltransferases inactive.
`O=C(Nc1ccccc1Cl)c1cnc2ccc(C3CCNCC3)cn12` gave Methyltransferases inactive.
Screening Clc1ccc(C(Cn2ccnc2)OCc2c(Cl)cccc2Cl)c(Cl)c1 (stereo not drawn) returned Methyltransferases active.
`Cc1ccccc1CNC(=O)Cn1ccc2cc(S(=O)(=O)N3CCCC3)ccc21` gave Methyltransferases inactive.
Screening Cc1nc(Nc2n[nH]c3c2CN(C(=O)NC(CN(C)C)c2ccccc2)C3(C)C)c2sccc2n1 (stereo not drawn) returned Methyltransferases active.
Screening CCCCNc1ncc(-c2ccc(CN3CCOCC3)cn2)c(NC2CCC(O)CC2)n1 (stereo not drawn) returned Methyltransferases inactive.
`CNC(=O)[C@H]1O[C@@H](n2cnc3c(NCc4ccc(N)c(I)c4)ncnc32)[C@H](O)[C@@H]1O` gave Methyltransferases inactive.
Screening C=Cc1ccc(Cn2nc3n(CCC)c(=O)c4ccc(C(=O)NC5CCCCC5)cc4n3c2=O)cc1 returned Methyltransferases inactive.
Cc1ccc(-c2nnc3n(CCc4ccccc4)c(=O)c4ccccc4n23)cc1 was read as Methyltransferases inactive.
`COCCCNC(=O)C1(C)Cn2nc(-c3ccccc3)cc2C(=O)N1c1cccc(Cl)c1C` (stereo not drawn) gave Methyltransferases inactive.
CC1CCCCC1NC(=O)C1(C)Cn2c(cc3sccc32)C(=O)N1Cc1ccc(F)cc1 (stereo not drawn) was read as Methyltransferases inactive.
CC(C)CCN1C[C@@H]2C[C@H]1C(=O)N(Cc1cccnc1)c1ccccc1O2 was read as Methyltransferases inactive.
CC1(C)CC[C@@]2(C(=O)O[C@@H]3O[C@H](CO)[C@@H](O)[C@H](O)[C@H]3O)C(C1)C1=CCC3[C@@]4(C)CC[C@@H](O[C@@H]5O[C@H](C(=O)O)[C@@H](O[C@@H]6OC[C@@H](O)[C@H](O)[C@H]6O)[C@H](O[C@@H]6OC[C@](O)(CO)[C@H]6O)[C@H]5O)C(C)(C)C4CC[C@@]3(C)[C@]1(C)C[C@H]2O (stereo partly drawn) was read as Methyltransferases inactive.
`COc1cccc(Cn2nc3n(C(C)C)c(=O)c4ccc(C(=O)NC5CCCCC5)cc4n3c2=O)c1` gave Methyltransferases inactive.
For O=C(O[C@@H]1O[C@H](CO)[C@@H](O)[C@H](O)[C@H]1O)c1c(O)cc(O)cc1/C=C/c1ccccc1 the results were Methyltransferases active.
`O=C(CSc1nnc2n(CCc3ccccc3)c(=O)c3ccccc3n12)NC1CCCCC1` gave Methyltransferases inactive.
CC(C)OCCCn1c(=O)c2ccccc2n2c(SCC(=O)Nc3ccc4c(c3)OCO4)nnc12 was read as Methyltransferases inactive.
Screening O=C(Nc1cc(-c2ccccc2)nn1-c1ccccc1)c1ccc([N+](=O)[O-])cc1 returned Methyltransferases inactive.
Cc1cccc(-c2nnn3c2nc(N2CCCC2)c2ccccc23)c1 was read as Methyltransferases inactive.
Screening CN1C(=O)c2cc(C(=O)NCc3cccc(F)c3)nn2CC1(C)C(=O)NC1CCCC1 (stereo not drawn) returned Methyltransferases inactive.
For O=C1NC(Cc2c[nH]c3ccccc23)C(=O)NC1Cc1c[nH]c2ccccc12 (stereo not drawn) the results were Methyltransferases inactive.
`C=C(C(=O)O)[C@H]1C[C@]2(C)C(=O)CC[C@]23O[C@H]1C[C@@H]3C` gave Methyltransferases active.
`CC1CCCCC1NC(=O)C1(C)Cn2c(cc3sccc32)C(=O)N1Cc1cccc(Cl)c1` (stereo not drawn) gave Methyltransferases inactive.
O=C(Nc1ccc(Cl)cc1)c1nc(Nc2ccccc2)c2ccccc2n1 was read as Methyltransferases inactive.
For C=CC(=O)Nc1cccc(Oc2nc(Nc3ccc(N4CCN(C)CC4)cc3OC)ncc2Cl)c1 the results were Methyltransferases inactive.
COC(=O)COc1cc2oc(=O)cc(-c3ccccc3)c2cc1Cl was read as Methyltransferases inactive.
`CC(=O)Nc1c2n(c3ccc(F)cc13)CC(C)(C(=O)NCCC(C)C)N(Cc1cccs1)C2=O` (stereo not drawn) gave Methyltransferases inactive.
For O=C(NCc1cccc(Cl)c1)c1ccc2oc(-c3cccnc3)nc2c1 the results were Methyltransferases inactive.
For CCC(C)NC(=O)c1ccc2c(=O)n(C)c3nnc(SCC(=O)Nc4ccc(C)cc4C)n3c2c1 (stereo not drawn) the results were Methyltransferases inactive.
For Cc1cc(C)cc(N2C(=O)CSc3c(c4ccccc4n3C)C2C(=O)NCCC(C)C)c1 (stereo not drawn) the results were Methyltransferases inactive.
`CC1CCCC(NC(=O)C2(C)Cn3c(ccc3-c3ccco3)C(=O)N2Cc2ccc(F)cc2)C1C` (stereo not drawn) gave Methyltransferases inactive.
COc1ccc(-c2nnn3c2nc(N2CCOCC2)c2ccccc23)cc1 was read as Methyltransferases inactive.
Screening CC1CCC(NC(=O)C2(C)Cn3c(cc4occc43)C(=O)N2Cc2ccccc2Cl)CC1 (stereo not drawn) returned Methyltransferases inactive.
CCc1ccc(N2C(=O)CSc3c(c4ccccc4n3C)C2C(=O)NCCC(C)C)cc1 (stereo not drawn) was read as Methyltransferases inactive.
`CC1(C(=O)NCc2ccccc2)Cn2c(nc3ccccc32)C(=O)N1C1CC1` (stereo not drawn) gave Methyltransferases inactive.
Screening COc1ccc2c(c1)OCC(C(=O)NCc1noc(-c3ccco3)n1)C2 (stereo not drawn) returned Methyltransferases inactive.
`COc1ccc(C2c3cccn3-c3sc4c(c3CN2C(=O)NCc2cccc(OC)c2)CCCC4)cc1` (stereo not drawn) gave Methyltransferases inactive.
For Cn1c(=O)n(C)c2cc(S(=O)(=O)N3CCN(C4CCCCC4)CC3)ccc21 the results were Methyltransferases active.
`O=C(O)CCc1ccc(NCc2cccc(Oc3ccccc3)c2)cc1` gave Methyltransferases inactive.
CCOc1ccc(C(=O)Cn2nc3n(CCc4ccccc4)c(=O)c4ccccc4n3c2=O)cc1 was read as Methyltransferases inactive.
Screening CCCCN1C(=O)c2cc(C(=O)NCc3ccc(CC)cc3)nn2CC1(C)C(=O)NC1CCCC1 (stereo not drawn) returned Methyltransferases inactive.
For CCc1nc(C(N)=O)c(Nc2ccc(N3CCC(N4CCN(C)CC4)CC3)c(OC)c2)nc1NC1CCOCC1 the results were Methyltransferases active.
For CC(C)N(CCCNC(=O)Nc1ccc(C(C)(C)C)cc1)C[C@H]1O[C@@H](n2cc(Br)c3c(N)ncnc32)[C@H](O)[C@@H]1O the results were Methyltransferases active.
